The values that follow come from PubChem BioAssay (NCATS).

Results filed as inconclusive are left out. Values without a mark were called inactive. Calls come from the whole dose curve; as a rule, active = well fitted curve in either direction with a large enough effect (not every such curve was filed as active); inconclusive = small, poorly fitted or top-dose-only effect, or another doubt; inactive = flat fitted curve, though single readings scatter.
% is set by controls: 0 for no effect and ±100 for the full control effect.

The nature of the first assay: AP1 Signaling Pathway (AID 357).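 Note: ME-180 reporter cells stimulated with EGF at its EC50 level.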 As to conditions: ME-180 (cervical carcinoma) AP-1-bla reporter, EGF-induced, beta-lactamase ratio, 5 h; at 17.2 µM (top of the series) unless noted. Summed up:
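A ratiometric CCF4 readout (405 nm excitation; 460 and 530 nm emission) quantified AP-1-driven beta-lactamase in ME-180 cells after 5 h with compound and EC50 EGF; AC50 values were derived for activators and inhibitors.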
On to `O=S(=O)(O)c1nc2ccccc2n1Cc1ccc(Cl)cc1Cl`, for which the activity change, negative = inhibition is 18.6%.
In the case of `COc1ccccc1C(=O)N1CCCC1(C#N)c1ccccc1` (stereo not given), the activity change, negative = inhibition is -10.1%.
For the molecule `Cc1ccc(C2/C(=C(/O)c3cnn(-c4ccccc4)c3C)C(=O)C(=O)N2CCN2CCOCC2)o1` (stereo not given), the activity change, negative = inhibition is -8.72%.
Same read-out and setting: as for `COc1ccc(C(=O)N2CCCC(c3ccccc3)C2)cc1` (stereo not given), the figure is -9.81%; as for `CC(C)OC(=O)[C@H]1[C@H](c2ccc(Cl)cc2)[C@@](C#N)(C(N)=O)[C@@H]2C=CC(C(N)=O)=CN21`, -13.7%.
Same read-out and setting: as for `CCN(CC)CCCC1(CN)OCCc2ccccc21` (stereo not given), the figure is 19.8%.
On the same count and under the same terms, in the case of `N=c1ncn(CC(O)CN2CCOCC2)c2nc(N3CCOCC3)[nH]c12` (stereo not given) it was 6.34%; in that of `Cc1nn(CCO)c2c1C(=O)CCC2`, 3.9%; in that of `CC(C)CCNc1nc2c(cc1C#N)COC(C)(C)C2`, -23.1%.
With `CCCCCOc1ccccc1C(=O)NCC(=O)O`, the activity change, negative = inhibition was 1.59%.
The same measure, in the same setting: as for `COCc1[nH]nc2c1C(c1ccccc1OC)C(C#N)=C(N)O2` (stereo not given), the figure is -14.7%; as for `CSc1nnc(C)c(=O)[nH]1`, -4.3%.
Same read-out and setting: as for `COCCCn1c2nc3ccccc3nc2c2c(=O)n(CC3CCCO3)cnc21` (stereo not given), the figure is 0.107%; as for `CC1(C(=O)CSc2n[nH]c(-c3ccccc3Cl)n2)CCC(=O)O1` (stereo not given), 6.38%.
In the case of `CCCC(=O)Nc1sc2c(c1C#N)CCCC2`, the activity change, negative = inhibition was -16.2%.
Still for that read-out and setting: as for `Cc1nc2ccccc2cc1O`, the figure is 13.6%.
As for `Nc1ccc2oc3ncccc3c(=O)c2c1`, the activity change, negative = inhibition is 7.58%.
As to `CCN(CC)CCN1C(=O)C(=O)/C(=C(/O)c2ccc(OC)cc2)C1c1ccco1` (stereo not given), the activity change, negative = inhibition is -1.18%.
The same measure, in the same setting: in the case of `Cc1cc2ccccc2cc(C)c1=O` it was 9.45%; in that of `CCC(=O)Nc1cccc(-c2nnc(SCC(=O)NCc3ccco3)n2C)c1`, -2.45%; in that of `Cc1c(C(=O)O)c(=S)sn1CCOc1ccccc1`, -0.1%.
Same read-out and setting: in the case of `CCOC(=O)CSc1nc(-c2ccncc2)ccc1C#N` it was -1.16%; in that of `O=C1C2ON(c3ccccc3)C(c3cccnc3)C2C(=O)N1c1ccc(Cl)c(Cl)c1` (stereo not given), -4.98%.
Same read-out and setting: in the case of `c1ccc(SCc2nc3ccccc3[nH]2)nc1` it was -0.127%; in that of `Cc1cc(C)nc(NC2=NCC(=O)N2c2ccccc2)n1`, 13.1%.
For `Cc1ccccc1COc1ccc(/C(O)=C2/C(=O)C(=O)N(CCCn3ccnc3)C2c2ccco2)cc1` (stereo not given), the activity change, negative = inhibition was -11.1%.
Same read-out and setting: in the case of `CC1(C)Cc2c(c(-c3ccccc3)nc3[nH][nH]c(=O)c23)CO1` it was -1.59%.
For `CCn1cc(C(=O)NCC2CCCO2)c(=O)c2cc(F)c(N3CCN(C)CC3)cc21` (stereo not given), the activity change, negative = inhibition was -11.4%.
Still for that read-out and setting: in the case of `O=C(c1ccccc1)c1cc(-c2ccccc2)on1` it was -5.5%.
Still for that read-out and setting: in the case of `COc1ccc(C2NC3=C(CCC3)C3(C#N)C(OC)(OC)N=C(N)C23C#N)cc1` (stereo not given) it was -8.29%.
On the same count and under the same terms, as for `OCCNC1=NCCN1`, the figure is -9.49%; as for `COC(=O)c1ccc(C2/C(=C(/O)c3ccc(OC)cc3)C(=O)C(=O)N2Cc2ccco2)cc1` (stereo not given), -4.01%; as for `Cc1cc(C)n2c3c(c(C#N)c2n1)CC(C)(C)OC3`, 5.4%.
For the molecule `CCOC(=O)C(NC=O)(NC(C)(C)C)C(=O)OCC`, the activity change, negative = inhibition was -2.44%.
With `Cc1cc(=O)oc(C)c1C(=O)N1CCN(Cc2ccc3c(c2)OCO3)CC1`, the activity change, negative = inhibition is 6.44%.
The same measure, in the same setting: in the case of `C=CCOc1ccc(/C(O)=C2/C(=O)C(=O)N(CCCN3CCOCC3)C2c2ccc(OC)cc2)cc1` (stereo not given) it was -6.96%.
The same measure, in the same setting: as for `C=COC(=O)CSc1nc(-c2cccs2)ccc1C#N`, the figure is 4.27%; as for `CN1CCN(Cc2c(O)ccc3c(-c4ccccc4)cc(=O)oc23)CC1`, -11.8%.
Still for that read-out and setting: as for `COc1ccc(OC)c(C2/C(=C(\O)c3ccc(OC)c(Cl)c3)C(=O)C(=O)N2CCN(C)C)c1` (stereo not given), the figure is 10.2%; as for `CCc1[nH]c(=O)c(C#N)c2c1CCCC2`, 3.3%.

A short description of the next assay: NFAT Signaling Pathway (AID 444).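 Note: carbachol stimulus at about its EC50 of 1 µM final.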 As to conditions: Jurkat NFAT-bla M1, carbachol, beta-lactamase ratio, 5 h; at 17.2 µM (top of the series) unless noted. Summed up:
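Read-out: CCF4 FRET ratio (460 nm/530 nm) after 1 h RT dye loading, used for %activity and AC50 from titration series. Cells: Jurkat NFAT-β-lactamase/M1 line, treated with compound plus 1 uM carbachol for 5 h, 37 °C.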
For the molecule `O=S(=O)(O)c1nc2ccccc2n1Cc1ccc(Cl)cc1Cl`, the activity change, negative = inhibition was 7.47%.
Still for that read-out and setting: as for `COc1ccccc1C(=O)N1CCCC1(C#N)c1ccccc1` (stereo not given), the figure is -0.126%; as for `Cc1ccc(C2/C(=C(/O)c3cnn(-c4ccccc4)c3C)C(=O)C(=O)N2CCN2CCOCC2)o1` (stereo not given), 16.8%; as for `COc1ccc(C(=O)N2CCCC(c3ccccc3)C2)cc1` (stereo not given), 18.5%.
On the same count and under the same terms, as for `CC(C)OC(=O)[C@H]1[C@H](c2ccc(Cl)cc2)[C@@](C#N)(C(N)=O)[C@@H]2C=CC(C(N)=O)=CN21`, the figure is -5.51%.
As for `CCN(CC)CCCC1(CN)OCCc2ccccc21` (stereo not given), the activity change, negative = inhibition was -16.2%.
On the same count and under the same terms, in the case of `N=c1ncn(CC(O)CN2CCOCC2)c2nc(N3CCOCC3)[nH]c12` (stereo not given) it was -3.22%.
On the same count and under the same terms, as for `Cc1nn(CCO)c2c1C(=O)CCC2`, the figure is -9.31%.
Same read-out and setting: as for `CC(C)CCNc1nc2c(cc1C#N)COC(C)(C)C2`, the figure is 4.17%.
Regarding `CCCCCOc1ccccc1C(=O)NCC(=O)O`, the activity change, negative = inhibition is 0.449%.
On the same count and under the same terms, as for `COCc1[nH]nc2c1C(c1ccccc1OC)C(C#N)=C(N)O2` (stereo not given), the figure is -26.9%; as for `CSc1nnc(C)c(=O)[nH]1`, -8.38%; as for `COCCCn1c2nc3ccccc3nc2c2c(=O)n(CC3CCCO3)cnc21` (stereo not given), -12.4%.
Same read-out and setting: as for `CC1(C(=O)CSc2n[nH]c(-c3ccccc3Cl)n2)CCC(=O)O1` (stereo not given), the figure is 4.32%.
On the same count and under the same terms, as for `CCCC(=O)Nc1sc2c(c1C#N)CCCC2`, the figure is -0.791%.
On to `Cc1nc2ccccc2cc1O`, for which the activity change, negative = inhibition is 7.71%.
Regarding `Nc1ccc2oc3ncccc3c(=O)c2c1`, the activity change, negative = inhibition was 10.7%.
On the same count and under the same terms, in the case of `CCN(CC)CCN1C(=O)C(=O)/C(=C(/O)c2ccc(OC)cc2)C1c1ccco1` (stereo not given) it was -15.2%; in that of `Cc1cc2ccccc2cc(C)c1=O`, -28.3%; in that of `CCC(=O)Nc1cccc(-c2nnc(SCC(=O)NCc3ccco3)n2C)c1`, 6.34%.
Consider `Cc1c(C(=O)O)c(=S)sn1CCOc1ccccc1`, for which the activity change, negative = inhibition was 10.4%.
Regarding `CCOC(=O)CSc1nc(-c2ccncc2)ccc1C#N`, the activity change, negative = inhibition was -7.89%.
Still for that read-out and setting: as for `O=C1C2ON(c3ccccc3)C(c3cccnc3)C2C(=O)N1c1ccc(Cl)c(Cl)c1` (stereo not given), the figure is 16%; as for `c1ccc(SCc2nc3ccccc3[nH]2)nc1`, 6.97%.
The same measure, in the same setting: in the case of `Cc1cc(C)nc(NC2=NCC(=O)N2c2ccccc2)n1` it was -8.71%.
On to `Cc1ccccc1COc1ccc(/C(O)=C2/C(=O)C(=O)N(CCCn3ccnc3)C2c2ccco2)cc1` (stereo not given), for which the activity change, negative = inhibition is 10.8%.
Same read-out and setting: in the case of `CC1(C)Cc2c(c(-c3ccccc3)nc3[nH][nH]c(=O)c23)CO1` it was -1.86%; in that of `CCn1cc(C(=O)NCC2CCCO2)c(=O)c2cc(F)c(N3CCN(C)CC3)cc21` (stereo not given), -20.1%; in that of `O=C(c1ccccc1)c1cc(-c2ccccc2)on1`, -10%.
Same read-out and setting: in the case of `COc1ccc(C2NC3=C(CCC3)C3(C#N)C(OC)(OC)N=C(N)C23C#N)cc1` (stereo not given) it was 6.55%.
The same measure, in the same setting: in the case of `OCCNC1=NCCN1` it was 3.37%; in that of `COC(=O)c1ccc(C2/C(=C(/O)c3ccc(OC)cc3)C(=O)C(=O)N2Cc2ccco2)cc1` (stereo not given), -12%.
With `Cc1cc(C)n2c3c(c(C#N)c2n1)CC(C)(C)OC3`, the activity change, negative = inhibition is -2.38%.
Take `CCOC(=O)C(NC=O)(NC(C)(C)C)C(=O)OCC`: the activity change, negative = inhibition is 4.66%.
On the same count and under the same terms, as for `Cc1cc(=O)oc(C)c1C(=O)N1CCN(Cc2ccc3c(c2)OCO3)CC1`, the figure is 17.1%; as for `C=CCOc1ccc(/C(O)=C2/C(=O)C(=O)N(CCCN3CCOCC3)C2c2ccc(OC)cc2)cc1` (stereo not given), 8.61%.
Same read-out and setting: in the case of `C=COC(=O)CSc1nc(-c2cccs2)ccc1C#N` it was -19.4%.
On the same count and under the same terms, as for `CN1CCN(Cc2c(O)ccc3c(-c4ccccc4)cc(=O)oc23)CC1`, the figure is -9.28%.
As for `COc1ccc(OC)c(C2/C(=C(\O)c3ccc(OC)c(Cl)c3)C(=O)C(=O)N2CCN(C)C)c1` (stereo not given), the activity change, negative = inhibition is 2.23%.
As for `CCc1[nH]c(=O)c(C#N)c2c1CCCC2`, the activity change, negative = inhibition was -7.46%.
